According to the supplement of paper PMC12297408:
Structures can show the parent of a compound that is named as a salt. Values without a mark were called inactive.

test system: Plasmodium falciparum NF54/iGP1_RE9H ulg8 stage V gametocytes; assay: gametocyte viability (luciferase signal relative to DMSO control) (% of DMSO control); higher = less gametocytocidal activity, active = 50 or less; conditions: concentration: 1 µM; exposure time: 72 h
How it was run: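 Stage V gametocytes of the NF54/iGP1_RE9Hulg8 line (day 12; ~2.5% gametocytemia, 3% hematocrit), in medium containing 0.5% Albumax II, were dispensed into 96-well plates with compounds spotted in nanolitre volumes from 10 mM DMSO stocks, for final concentrations of 10 µM or 1 µM in a single well each. After 72 h at 37 °C, 90 µl from each well was combined with 10 µl D-luciferin (30 mg/ml), and luminescence was measured on an IVIS Lumina II. Viability was expressed against the mean of the DMSO vehicle wells on the same plate.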

Compound | gametocyte viability
Nc1ncnc2c1c(-c1cnc3[nH]ccc3c1)nn2C1CCCC1 | 101
CCOc1ccn(-c2ccc(F)cc2)c(=O)c1C(=O)Nc1ccc(Oc2ccnc(N)c2Cl)c(F)c1 | 95.8
Cc1ccc(C(=O)Nc2ccc(CN3CCN(C)CC3)c(C(F)(F)F)c2)cc1C#Cc1cnc2cccnn12 | 111
CN(C)Cc1cccc(N=C(c2ccccc2)c2c(O)[nH]c3cc(C(N)=O)ccc23)c1 | 109
c1cncc(CN2CCC(n3ncc4c(N5CCOCC5)nc(-c5ccc6[nH]ccc6c5)nc43)CC2)c1 | 95.7
CCc1cccc(CC)c1NC(=O)N1Cc2[nH]nc(NC(=O)c3ccc(N4CCN(C)CC4)cc3)c2C1 | 109
Cc1ccc(NC(=O)c2ccc(CN3CCN(C)CC3)cc2)cc1Nc1nc(-c2cccnc2)cs1 [Masitinib (AB1010)] | 104
COc1cc2ncnc(Nc3cccc(Cl)c3)c2cc1OC | 109
CC[C@H](Nc1ncnc2[nH]cnc12)c1nc2cccc(F)c2c(=O)n1-c1ccccc1 | 95.1
Nc1nc(N)c2nc(-c3cccc(O)c3)c(-c3cccc(O)c3)nc2n1 | 110
Nc1ncnc2c1c(I)cn2[C@@H]1O[C@H](CO)[C@@H](O)[C@H]1O [5-Iodotubericidin] | 103
Cc1[nH]c(/C=C2\C(=O)Nc3ccc(S(=O)(=O)N(C)c4cccc(Cl)c4)cc32)c(C)c1C(=O)N1CCN(C)CC1 | 107
Cn1cc(-c2cnn3c(N)c(Br)c([C@@H]4CCCNC4)nc23)cn1 | 114
O=c1c(O)c(-c2ccc(O)c(O)c2)oc2cc(O)cc(O)c12 [Quercetin (Sophoretin)] | 105
Cc1cc(Nc2nc(N[C@@H](C)c3ccc(F)cc3)c(C#N)cc2F)n[nH]1 | 97.5
COc1cc2c(N3CCN(C(=O)Nc4ccc(OC(C)C)cc4)CC3)ncnc2cc1OCCCN1CCCCC1 [Tandutinib (MLN518)] | 98.8
COc1cc2ncnc(Nc3ccc(F)c(Cl)c3)c2cc1OCCCN1CCOCC1 [Gefitinib (Iressa)] | 95.3
O=C(NOCC(O)CO)c1cc(Br)c(F)c(F)c1Nc1ccc(I)cc1F (stereo not given) | 99.1
Cc1ccc([N+](=O)[O-])cc1S(=O)(=O)N(C)/N=C/c1cnc2ccc(Br)cn12 | 94.9
COc1ccc(-c2ccc3c(N4CCOC[C@@H]4C)nc(N4CCOC[C@@H]4C)nc3n2)cc1CO | 96.5

Compound | gametocyte viability
Cn1cnc2c(NCc3ccccc3)nc(NCCO)nc21 [Olomoucine] | 95.2
C#Cc1cccc(Nc2ncnc3cc(OC)c(OC)cc23)c1 | 103
Nc1ncnc2c1c(-c1cccc(OCc3ccccc3)c1)cn2C1CC(CN2CCCC2)C1 (stereo not given) | 94.4
Cc1ccc(S(=O)(=O)/C=C/C#N)cc1 | 103
Cn1c(=O)n(-c2ccc(C(C)(C)C#N)cc2)c2c3cc(-c4cnc5ccccc5c4)ccc3ncc21 | 96.8
COc1cc(C=C(C#N)C(N)=O)cc(CSc2nc3ccccc3s2)c1O | 111
COc1cc2c(Oc3ccc(NC(=O)C4(C(=O)Nc5ccc(F)cc5)CC4)cc3F)ccnc2cc1OCCCN1CCOCC1 | 86.7
Cc1nc(N)sc1-c1ccnc(Nc2ccc(N3CCOCC3)cc2)n1 | 107
CNCCNS(=O)(=O)c1cccc2cnccc12 | 104
O=S(=O)(c1cccc2c(Cl)cccc12)N1CCCNCC1 | 93.2
O=c1c(-c2ccc(O)cc2)coc2cc(O)cc(O)c12 [Genistein] | 95.5
C[C@@H]1CN(CC(=O)Nc2ccc3c(c2)Cc2cccc(-c4cc(=O)cc(N5CCOCC5)o4)c2S3)C[C@H](C)O1 | 86
O=C1NC(=O)/C(=C/c2ccc(-c3ccc(F)cc3O)o2)S1 | 100
O=c1cc(N2CCOCC2)oc2c(-c3cccc4c3sc3ccccc34)cccc12 | 106
O=C(NOCC1CC1)c1ccc(F)c(F)c1Nc1ccc(I)cc1Cl | 93.2
N#CC(=Cc1ccc2[nH]ccc2c1)C(N)=C(C#N)C#N | 100
Cc1ccc(NC(=O)c2cccc(N(C)C)c2)cc1NC(=O)c1ccc(O)cc1 | 95.9
O=C(Nc1ccc(OC(F)(F)F)cc1)c1sccc1NCc1ccnc2ccccc12 | 96.9
Cc1cc(Nc2nc(N[C@@H](C)c3ncc(F)cn3)ncc2Cl)[nH]n1 | 97.5
NC1(c2ccc(-c3nc4ccn5c(=O)[nH]nc5c4cc3-c3ccccc3)cc2)CCC1 [MK-2206 dihydrochloride] | 97.5

same assay, conditions: concentration: 10 µM; exposure time: 72 h

Compound | gametocyte viability
Nc1ncnc2c1c(-c1cnc3[nH]ccc3c1)nn2C1CCCC1 | 116
CCOc1ccn(-c2ccc(F)cc2)c(=O)c1C(=O)Nc1ccc(Oc2ccnc(N)c2Cl)c(F)c1 | 92.2
Cc1ccc(C(=O)Nc2ccc(CN3CCN(C)CC3)c(C(F)(F)F)c2)cc1C#Cc1cnc2cccnn12 | 130
CN(C)Cc1cccc(N=C(c2ccccc2)c2c(O)[nH]c3cc(C(N)=O)ccc23)c1 | 122
c1cncc(CN2CCC(n3ncc4c(N5CCOCC5)nc(-c5ccc6[nH]ccc6c5)nc43)CC2)c1 | 103
CCc1cccc(CC)c1NC(=O)N1Cc2[nH]nc(NC(=O)c3ccc(N4CCN(C)CC4)cc3)c2C1 | 68.7
Cc1ccc(NC(=O)c2ccc(CN3CCN(C)CC3)cc2)cc1Nc1nc(-c2cccnc2)cs1 [Masitinib (AB1010)] | 80.3
COc1cc2ncnc(Nc3cccc(Cl)c3)c2cc1OC | 104
CC[C@H](Nc1ncnc2[nH]cnc12)c1nc2cccc(F)c2c(=O)n1-c1ccccc1 | 95.9
Nc1nc(N)c2nc(-c3cccc(O)c3)c(-c3cccc(O)c3)nc2n1 | 109
Nc1ncnc2c1c(I)cn2[C@@H]1O[C@H](CO)[C@@H](O)[C@H]1O [5-Iodotubericidin] | 113
Cc1[nH]c(/C=C2\C(=O)Nc3ccc(S(=O)(=O)N(C)c4cccc(Cl)c4)cc32)c(C)c1C(=O)N1CCN(C)CC1 | 92.8
Cn1cc(-c2cnn3c(N)c(Br)c([C@@H]4CCCNC4)nc23)cn1 | 85.8
O=c1c(O)c(-c2ccc(O)c(O)c2)oc2cc(O)cc(O)c12 [Quercetin (Sophoretin)] | 108
Cc1cc(Nc2nc(N[C@@H](C)c3ccc(F)cc3)c(C#N)cc2F)n[nH]1 | 99.6
COc1cc2c(N3CCN(C(=O)Nc4ccc(OC(C)C)cc4)CC3)ncnc2cc1OCCCN1CCCCC1 [Tandutinib (MLN518)] | 91.8
COc1cc2ncnc(Nc3ccc(F)c(Cl)c3)c2cc1OCCCN1CCOCC1 [Gefitinib (Iressa)] | 92.8
O=C(NOCC(O)CO)c1cc(Br)c(F)c(F)c1Nc1ccc(I)cc1F (stereo not given) | 97.3
Cc1ccc([N+](=O)[O-])cc1S(=O)(=O)N(C)/N=C/c1cnc2ccc(Br)cn12 | 101
COc1ccc(-c2ccc3c(N4CCOC[C@@H]4C)nc(N4CCOC[C@@H]4C)nc3n2)cc1CO | 78.9

Compound | gametocyte viability
Cn1cnc2c(NCc3ccccc3)nc(NCCO)nc21 [Olomoucine] | 91.5
C#Cc1cccc(Nc2ncnc3cc(OC)c(OC)cc23)c1 | 96.4
Nc1ncnc2c1c(-c1cccc(OCc3ccccc3)c1)cn2C1CC(CN2CCCC2)C1 (stereo not given) | 84
Cc1ccc(S(=O)(=O)/C=C/C#N)cc1 | 3.38 (active)
Cn1c(=O)n(-c2ccc(C(C)(C)C#N)cc2)c2c3cc(-c4cnc5ccccc5c4)ccc3ncc21 | 104
COc1cc(C=C(C#N)C(N)=O)cc(CSc2nc3ccccc3s2)c1O | 113
COc1cc2c(Oc3ccc(NC(=O)C4(C(=O)Nc5ccc(F)cc5)CC4)cc3F)ccnc2cc1OCCCN1CCOCC1 | 91.5
Cc1nc(N)sc1-c1ccnc(Nc2ccc(N3CCOCC3)cc2)n1 | 108
CNCCNS(=O)(=O)c1cccc2cnccc12 | 108
O=S(=O)(c1cccc2c(Cl)cccc12)N1CCCNCC1 | 90
O=c1c(-c2ccc(O)cc2)coc2cc(O)cc(O)c12 [Genistein] | 83.9
C[C@@H]1CN(CC(=O)Nc2ccc3c(c2)Cc2cccc(-c4cc(=O)cc(N5CCOCC5)o4)c2S3)C[C@H](C)O1 | 68
O=C1NC(=O)/C(=C/c2ccc(-c3ccc(F)cc3O)o2)S1 | 110
O=c1cc(N2CCOCC2)oc2c(-c3cccc4c3sc3ccccc34)cccc12 | 105
O=C(NOCC1CC1)c1ccc(F)c(F)c1Nc1ccc(I)cc1Cl | 98.6
N#CC(=Cc1ccc2[nH]ccc2c1)C(N)=C(C#N)C#N | 104
Cc1ccc(NC(=O)c2cccc(N(C)C)c2)cc1NC(=O)c1ccc(O)cc1 | 95.6
O=C(Nc1ccc(OC(F)(F)F)cc1)c1sccc1NCc1ccnc2ccccc12 | 86.6
Cc1cc(Nc2nc(N[C@@H](C)c3ncc(F)cn3)ncc2Cl)[nH]n1 | 95.5
NC1(c2ccc(-c3nc4ccn5c(=O)[nH]nc5c4cc3-c3ccccc3)cc2)CCC1 [MK-2206 dihydrochloride] | 63.9
